From PubChem BioAssay (Tox21)
Inconclusive results are not listed. Calls of active or inactive are those of the source. Unless noted, calls follow the shape of the dose curve; as a rule, active = well fitted curve in the direction sought with a large enough effect in the repeat runs; inconclusive = weak or mixed curves; inactive = no such curve, though single readings can be large; an effect the other way counts as inactive or inconclusive.

What was measured:
[1] = qHTS RealTime-Glo MT Cell Viability Assay in HEK293 cells - 24 hour (AID 1224886); also: nearly all actives have a fitted effect of over 50% in size; also: potency is read from the fitted curve at half-maximal effect; as to activity change, negative = cytotoxicity: top concentration of the series differs between compounds
Procedure, shortened: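 Nonlytic real-time viability readout: viable cells convert prosubstrate to NanoLuc substrate, giving luminescence proportional to live cell number. HEK293, 600 cells/well, compound added after 5 h, continuous culture at 37 C.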

[2] = qHTS RealTime-Glo MT Cell Viability Assay in HEK293 cells - 8 hour (AID 1224887); also: nearly all actives have a fitted effect of over 50% in size; also: potency is read from the fitted curve at half-maximal effect; as to activity change, negative = cytotoxicity: top concentration of the series differs between compounds
Procedure, shortened: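 Real-time viability in HEK293: signal arises when living cells convert a prosubstrate for NanoLuc in the medium, so luminescence tracks viable cell number. Compound (23 nL, DMSO) added 5 h post-seeding; kinetic reads at 0–40 h, 37 C.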

[3] = A CellTox Green Cytotoxicity Assay to monitor cytotoxicity in HEK293 cells - 16 hour (AID 1224888); also: nearly all actives have a fitted effect of over 35% in size
Procedure, shortened: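 Cells (HEK293, 600/well) and dye reagent are dispensed together. After 5 h at 37 C, 23 nL compound is pinned in. Plates stay at 37 C for 40 h with fluorescence read at 0h, 8h, 16h, 24h, 32h and 40h.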

[4] = qHTS RealTime-Glo MT Cell Viability Assay in HepG2 cells - 0 hour (AID 1224889); also: nearly all actives have a fitted effect of over 50% in size
Procedure, shortened: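 Luminescence read-out: viable HepG2 cells reduce a prosubstrate to a NanoLuc substrate, giving a signal proportional to live cell number. Reads taken at 0, 8, 16, 24, 32 and 40 h of compound exposure at 37 C.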

[5] = A CellTox Green Cytotoxicity Assay to monitor cytotoxicity in HepG2 cells - 8 hour (AID 1224890); also: nearly all actives have a fitted effect of over 45% in size
Procedure, shortened: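 Cells and non-lytic dye reagent are dispensed together (600 HepG2 cells/well) and incubated 5 h before DMSO compound transfer. Kinetic fluorescence is then recorded in the same wells during 40 h at 37 C.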

[6] = qHTS assay to identify small molecule antagonists of the estrogen receptor alpha (ER-alpha) signaling pathway using the BG1 cell line in the presence of 0.1 nM 17-beta-estradiol - cell viability counter screen (AID 1259241); also: nearly all actives have a fitted effect of over 40% in size
Procedure, shortened: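 VM7Luc4E2 cells (endogenous full-length ER-alpha, 4xERE-luciferase), cultured 5 days in charcoal-stripped serum, exposed to compounds with 0.1 nM 17beta-estradiol (final) for 22 hr at 37C. Viability read in same wells as live-cell protease fluorescence after 30 min.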

[7] = qHTS assay to identify small molecule antagonists of the androgen receptor (AR) signaling pathway using the MDA cell line in the presence of 0.5 nM R1881 - cell viability counter screen (AID 1259242); also: nearly all actives have a fitted effect of over 45% in size
Procedure, shortened: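 Steps: plate MDA-kb2 cells, rest 5 hr at 37C without CO2; pin in compounds in DMSO; add R1881 to 0.5 nM final; incubate 16 hr; add CellTiter-Fluor, 30 min; read fluorescence.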

[8] = target: Androgen receptor (Homo sapiens) (UniProt P10275); assay: qHTS assay to identify small molecule antagonists of the androgen receptor (AR) signaling pathway using the MDA cell line in the presence of 0.5 nM R1881 (AID 1259243); also: nearly all actives have a fitted effect of over 50% in size
Procedure, shortened: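 Stably transfected MDA-kb2 cells express luciferase from an MMTV promoter bearing both AR and GR response elements. Compounds plus 0.5 nM R1881 (final) were incubated 16 hr at 37C without CO2, then luminescence measured.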

[9] = target: Estrogen receptor (Homo sapiens) (UniProt P03372); assay: qHTS assay to identify small molecule antagonists of the estrogen receptor alpha (ER-alpha) signaling pathway using the BG1 cell line in the presence of 0.1 nM 17-beta-estradiol (AID 1259244); also: nearly all actives have a fitted effect of over 50% in size; also: potency is read from the fitted curve at half-maximal effect
Procedure, shortened: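 Antagonist mode: compounds in DMSO are pinned onto VM7Luc4E2 reporter cells, 0.1 nM final 17beta-estradiol is added, and after 22 h at 37C luciferase luminescence is measured with ONE-Glo.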

[10] = qHTS assay to identify small molecule HDAC inhibitors (AID 1259364);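 also: wild-type HCT-116 cells with endogenous class I/II HDAC activity; top concentration of the series differs between compounds; nearly all actives have a fitted effect of over 45% in size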
Procedure, shortened: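 Cells (HCT-116, wild type) are seeded at 1,500 per well, incubated overnight, treated with compound in DMSO for 2 hr, then developed with HDAC-Glo I/II reagent for 30 min at room temperature.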

[11] = qHTS assay to identify small molecule HDAC inhibitors - cell viability counter screen (AID 1259365)
Procedure, shortened: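 Wild-type HCT-116 cells, 1,500/well, cultured overnight, then compound-treated 2 h at 37 C. Viability measured as ATP luminescence with CellTiter-Glo after 30 min at room temperature.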

[12] = qHTS assay to identify small molecule agonists of the sonic hedgehog signaling (Shh) pathway - cell viability counter screen (AID 1259366); also: nearly all actives have a fitted effect of over 50% in size
Procedure, shortened: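 NIH/3T3-derived Gli1-Luc reporter cells, 2,000 per well, received compound after 4 h and were treated about 23 h at 37C. Viability measured in the same wells by CellTiter-Fluor fluorescence after 1 h.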

[13] = qHTS assay to identify small molecule antagonists of the sonic hedgehog signaling (Shh) pathway - cell viability counter screen (AID 1259367); also: nearly all actives have a fitted effect of over 55% in size
Procedure, shortened: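 Fluorescence read-out (CellTiter-Fluor, 1 hr at 37C) taken after 23 hr compound treatment of 3T3 Gli1-Luc cells stimulated with conditioned medium. Cells were seeded at 2,000 per well and pre-incubated 4 hr.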

[14] = qHTS assay to identify small molecule agonists of the sonic hedgehog signaling (Shh) pathway (AID 1259368; calls by dose curve;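 also: NIH/3T3-derived 3T3Gli1-Luc cells carrying a stable Gli1-driven firefly luciferase reporter; series mostly up to about 92 µM; nearly all actives have a fitted effect of over 15% in size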)
Procedure, shortened: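 Cells of a mouse NIH/3T3 clone stably expressing luciferase under the Gli1 transcriptional response element are exposed to test chemicals for 24 hr at 37 C. Pathway activation is detected as a rise in luminescence.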

[15] = qHTS assay to identify small molecule agonists of the androgen receptor (AR) signaling pathway in the presence of an antagonist - cell viability counter screen (AID 1259379);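 also: MDA-kb2 human breast cancer cells carrying an MMTV luciferase reporter; series mostly up to about 92 µM; nearly all actives have a fitted effect of over 25% in size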
Procedure, shortened: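 Cytotoxicity is assessed by CellTiter-Fluor in MDA-kb2 cells carrying an MMTV-driven luciferase reporter. Cells receive 3.0uM nilutamide plus compounds at 15 concentrations and incubate 16 hr at 37C without CO2 before fluorescence reading.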

[16] = qHTS assay to identify small molecule agonists of the estrogen receptor beta (ER-beta) signaling pathway - cell viability counter screen (AID 1259380); also: nearly all actives have a fitted effect of over 30% in size
Procedure, shortened: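 Cytotoxicity is measured in parallel with the reporter screen: after 16 hr compound exposure at 37C and a 2 hr LiveBLAzer step, CellTiter-Glo is added to the same ER-beta-UAS-bla HEK293T wells and luminescence read after 30 min.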

[17] = qHTS assay to identify small molecule antagonists of the sonic hedgehog signaling (Shh) pathway (AID 1259369; calls by dose curve; also: nearly all actives have a fitted effect of over 45% in size; also: potency is read from the fitted curve at half-maximal effect)
Procedure, shortened: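 Cells are plated and held 4hr at 37 C, compounds (DMSO) are pinned in, conditioned medium is added to stimulate the pathway, and after 24hr luciferase reagent is added for 30min before luminescence is read.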

[18] = target: Estrogen receptor beta (Homo sapiens) (UniProt Q92731); assay: qHTS assay to identify small molecule antagonists of the estrogen receptor beta (ER-beta) signaling pathway (AID 1259378; active = well fitted inhibition curve with a large enough effect in the signal ratio in the repeat runs, not every such curve was filed as active; the % refers to the signal ratio)
Procedure, shortened: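 ER-beta-UAS-bla HEK293T cells in 2% charcoal-stripped FBS medium treated with compound plus 1nM final 17-beta-estradiol for 16 hr at 37C. Beta-lactamase reporter read by FRET substrate fluorescence after 2 hours at room temperature.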

[19] = qHTS assay to identify small molecule phospholipidosis (PLD) inducers (AID 1259344; active = well fitted curve in the direction sought with a large enough effect; an effect the other way counts as inactive or inconclusive)
Procedure, shortened: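 Read-out is LipidTOX Red fluorescence (ex 595/em 615) imaged in HepG2 cells after 24 h compound exposure at 37 C, with Hoechst nuclear counterstain (ex 352/em 461) allowing per-cell normalisation.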

[20] = target: Estrogen receptor beta (Homo sapiens) (UniProt Q92731); assay: qHTS assay to identify small molecule agonists of the estrogen receptor beta (ER-beta) signaling pathway (AID 1259377; active = well fitted activation curve with a large enough effect in the signal ratio in the repeat runs, not every such curve was filed as active; the % refers to the signal ratio)
Procedure, shortened: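 ER-beta-UAS-bla HEK293T cells in medium with 2% charcoal-stripped FBS were exposed to compounds for 16 h at 37C. Beta-lactamase reporter activity was read as fluorescence after 2 h with LiveBLAzer B/G FRET substrate at room temperature.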
% is scaled to controls: 0 for no effect and ±100 for the full control effect.

Chain of Androgen receptor (Homo sapiens) (P10275 whole entry, looked up): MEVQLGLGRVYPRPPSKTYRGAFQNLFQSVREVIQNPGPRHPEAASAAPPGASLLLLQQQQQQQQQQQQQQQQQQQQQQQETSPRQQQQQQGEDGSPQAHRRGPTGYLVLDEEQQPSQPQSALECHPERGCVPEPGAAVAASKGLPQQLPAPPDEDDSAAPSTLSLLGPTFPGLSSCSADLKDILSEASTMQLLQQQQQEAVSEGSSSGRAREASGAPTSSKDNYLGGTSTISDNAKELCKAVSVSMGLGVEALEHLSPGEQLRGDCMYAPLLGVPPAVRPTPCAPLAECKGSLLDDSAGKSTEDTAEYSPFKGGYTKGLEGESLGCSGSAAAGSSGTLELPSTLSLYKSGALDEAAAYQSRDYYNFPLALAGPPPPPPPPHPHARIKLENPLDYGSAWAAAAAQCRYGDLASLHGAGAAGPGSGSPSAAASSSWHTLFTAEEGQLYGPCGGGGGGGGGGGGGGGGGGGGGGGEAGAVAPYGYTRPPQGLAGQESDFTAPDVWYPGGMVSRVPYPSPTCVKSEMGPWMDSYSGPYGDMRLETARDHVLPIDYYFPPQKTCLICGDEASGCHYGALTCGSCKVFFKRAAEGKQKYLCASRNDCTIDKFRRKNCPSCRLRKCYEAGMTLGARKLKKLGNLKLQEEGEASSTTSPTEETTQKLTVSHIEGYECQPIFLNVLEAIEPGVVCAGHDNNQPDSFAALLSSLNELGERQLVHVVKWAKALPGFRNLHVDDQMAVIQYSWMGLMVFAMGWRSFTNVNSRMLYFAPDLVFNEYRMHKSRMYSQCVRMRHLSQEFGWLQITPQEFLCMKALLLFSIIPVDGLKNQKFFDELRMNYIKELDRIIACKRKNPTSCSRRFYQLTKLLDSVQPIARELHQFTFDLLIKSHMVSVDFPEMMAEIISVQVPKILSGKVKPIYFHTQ
Chain of Estrogen receptor beta (Homo sapiens) (Q92731 whole entry, looked up): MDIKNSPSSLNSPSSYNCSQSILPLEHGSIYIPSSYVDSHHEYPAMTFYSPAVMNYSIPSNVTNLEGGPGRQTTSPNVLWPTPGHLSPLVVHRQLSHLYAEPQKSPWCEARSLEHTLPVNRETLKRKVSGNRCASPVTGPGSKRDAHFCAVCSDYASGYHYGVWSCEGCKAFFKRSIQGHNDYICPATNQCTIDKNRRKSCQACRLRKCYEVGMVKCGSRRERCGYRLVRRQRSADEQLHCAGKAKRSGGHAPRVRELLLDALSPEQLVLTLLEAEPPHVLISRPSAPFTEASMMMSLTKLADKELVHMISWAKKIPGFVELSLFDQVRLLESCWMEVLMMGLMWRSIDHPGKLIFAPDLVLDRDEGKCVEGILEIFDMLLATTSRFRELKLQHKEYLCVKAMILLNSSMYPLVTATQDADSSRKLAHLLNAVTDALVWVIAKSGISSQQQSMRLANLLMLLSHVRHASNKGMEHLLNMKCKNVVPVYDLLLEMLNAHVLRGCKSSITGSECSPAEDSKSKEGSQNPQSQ
Chain of Estrogen receptor (Homo sapiens) (P03372 whole entry, looked up): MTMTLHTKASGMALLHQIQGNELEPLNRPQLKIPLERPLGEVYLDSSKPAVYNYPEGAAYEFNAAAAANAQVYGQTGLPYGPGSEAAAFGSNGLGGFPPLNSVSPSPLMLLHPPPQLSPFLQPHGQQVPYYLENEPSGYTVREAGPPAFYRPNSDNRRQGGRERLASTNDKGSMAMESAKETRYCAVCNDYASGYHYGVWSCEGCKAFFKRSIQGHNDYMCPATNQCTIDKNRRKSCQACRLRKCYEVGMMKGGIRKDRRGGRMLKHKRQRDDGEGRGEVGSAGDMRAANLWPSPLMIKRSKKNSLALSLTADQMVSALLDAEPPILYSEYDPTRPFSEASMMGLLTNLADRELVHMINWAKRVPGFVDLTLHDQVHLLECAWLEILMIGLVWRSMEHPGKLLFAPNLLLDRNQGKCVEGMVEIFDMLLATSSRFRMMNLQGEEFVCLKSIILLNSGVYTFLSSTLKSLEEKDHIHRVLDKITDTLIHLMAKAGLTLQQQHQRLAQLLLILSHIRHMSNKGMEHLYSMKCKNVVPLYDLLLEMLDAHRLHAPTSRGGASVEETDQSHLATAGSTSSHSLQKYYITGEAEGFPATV

Cc1nc2n(c(=O)c1CCN1CCC(C(=O)c3ccc(F)cc3)CC1)CCS2
active: Potency [1] 5.35 µM | Potency [2] 6.74 µM | Potency [9] 23.7 µM
inactive: Potency [3] | Potency [4] | Potency [5] | Potency [6] | Potency [7] | outcome [8] | Potency [10] | outcome [11] | Potency [12] | Potency [13] | outcome [14] | Potency [15] | outcome [16]

COc1cccc2sc(N)nc12
active: Potency [17] 24.5 µM
inactive: Potency [1] | Potency [2] | Potency [3] | Potency [4] | Potency [5] | Potency [6] | Potency [7] | outcome [8] | outcome [11] | Potency [13] | outcome [14] | outcome [18] | Potency [15]

Cc1ncc([N+](=O)[O-])n1CC(O)CCl (configuration not stated)
inactive: Potency [1] | Potency [2] | Potency [3] | Potency [4] | Potency [5] | Potency [6] | Potency [7] | outcome [8] | outcome [19] | Potency [10] | outcome [11] | Potency [13] | outcome [14] | Potency [15]

Cc1nc([N+](=O)[O-])cn1-c1ccc([N+](=O)[O-])cc1
inactive: Potency [1] | Potency [2] | Potency [3] | Potency [4] | Potency [5] | Potency [6] | Potency [7] | Potency [9] | outcome [19] | Potency [10] | outcome [11] | Potency [13] | outcome [14] | Potency [17] | Potency [15] | outcome [16]

CCC(=O)c1ccc(O)cc1
inactive: Potency [1] | Potency [2] | Potency [3] | Potency [4] | Potency [5] | Potency [6] | Potency [7] | Potency [9] | outcome [19] | Potency [10] | outcome [11] | Potency [12] | Potency [13] | outcome [14] | Potency [17] | Potency [15]

C=CCCCCCCCCCCC
inactive: activity change, negative = cytotoxicity [1] 4.16% [at 6.97 µM] | activity change, negative = cytotoxicity [2] 3.08% [at 6.97 µM] | activity change [3] -0.692% [at 6.97 µM, stronger effect = higher value] | activity change, negative = cytotoxicity [4] 5.28% [at 6.97 µM] | cytotoxicity increase [5] 4.2% [at 6.97 µM] | activity change, negative = cytotoxicity [6] 0.186% [at 8.39 µM] | viability change, negative = cytotoxic [7] 0.96% [at 8.39 µM] | activity, negative = inhibition [8] 5.11% [at 8.39 µM] | activity change, negative = inhibition [9] 8.3% [at 8.39 µM] | activity change, negative = inhibition [10] 4.91% [at 8.39 µM] | activity change, negative = cytotoxicity [11] 4.34% [at 8.39 µM] | viability change, negative = cytotoxic [12] 3.1% [at 8.39 µM] | viability change, negative = cytotoxic [13] 2.53% [at 8.39 µM] | activity change, negative = inhibition [17] -3.37% [at 8.39 µM] | activity change, negative = cytotoxicity [15] 0.376% [at 8.39 µM]

CCCCCCCCCCCCCC(=O)OC
inactive: Potency [1] | Potency [2] | Potency [3] | Potency [4] | Potency [5] | Potency [6] | Potency [7] | outcome [8] | Potency [9] | Potency [10] | outcome [11] | Potency [12] | Potency [13] | outcome [14] | Potency [17] | Potency [20] | outcome [18] | Potency [15] | outcome [16]

CCCCC[Si](OCC)(OCC)OCC
inactive: Potency [1] | Potency [2] | Potency [3] | Potency [4] | Potency [5] | Potency [6] | Potency [7] | outcome [8] | Potency [10] | outcome [11] | Potency [12] | Potency [13] | outcome [14] | Potency [20] | outcome [18] | Potency [15] | outcome [16]
